Measured values taken from ChEMBL document CHEMBL3433997, “St. Jude Leishmania screening dataset” (2016).

target: Solute carrier family 2, facilitated glucose transporter member 1 (Homo sapiens) (UniProt P11166); test: ST_JUDE_LEISH: Cytotoxicity at 2uM final concentration against transgenic Leishmania Mexicana promastigotes LmGLUT1 that are glucose transport deficient and complemented with the human glucose transporter GLUT1. Activity is measured by DNA content using SYBR green in vitro; format: functional
Sequence (P11166 whole entry): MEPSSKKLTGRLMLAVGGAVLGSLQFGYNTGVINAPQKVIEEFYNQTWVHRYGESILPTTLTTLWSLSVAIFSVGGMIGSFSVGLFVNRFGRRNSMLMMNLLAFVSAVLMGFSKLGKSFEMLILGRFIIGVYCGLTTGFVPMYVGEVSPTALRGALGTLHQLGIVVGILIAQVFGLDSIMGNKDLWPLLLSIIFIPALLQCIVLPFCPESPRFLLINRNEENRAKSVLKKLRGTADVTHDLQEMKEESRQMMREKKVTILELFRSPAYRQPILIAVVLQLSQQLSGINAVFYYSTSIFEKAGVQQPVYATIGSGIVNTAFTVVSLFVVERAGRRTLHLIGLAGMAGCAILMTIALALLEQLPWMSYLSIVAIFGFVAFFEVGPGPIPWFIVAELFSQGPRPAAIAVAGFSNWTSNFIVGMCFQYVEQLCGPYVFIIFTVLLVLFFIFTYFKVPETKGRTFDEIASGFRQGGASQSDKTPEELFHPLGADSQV

SMILES | inhibition
O=c1cc(NC[C@H]2CCC[C@@H]2NC2CCCc3c2[nH]c2ccccc32)[nH]c2ccccc12 (some centres undefined) | 0.74%
COc1cc2nc(C)nc(Nc3ccc(Oc4ccccc4)cc3)c2cc1OC | -2.63%
Cc1cc(C)cc(CC(=O)N2CCC(n3c(C)nc4ccc(C)cc43)CC2)c1 | 2.35%
CCOC(=O)c1ccc2[nH]c(-c3ccc(C(=O)NC4CCN(Cc5ccccc5)CC4)s3)nc2c1 | 4.45%
CCCCNCc1ccc(-c2nc(CN(CCCn3ccnc3)C(=O)NC3CC3c3ccccc3)cs2)cc1 (centres undefined) | 3.77%
COc1ccc2c(N/N=C/c3ccc([N+](=O)[O-])cc3)ccnc2c1 | 6.14%
O=C(Nc1cccc(-c2nn3ccccc3c2-c2ccnc(Nc3ccc(-c4cc[nH]n4)cc3)n2)c1)c1c(F)cccc1F | 6.17%
CCN(CC)/C(=N/C(=N)Nc1ccc(C)cc1)NCCCCCCN/C(=N\C(=N)Nc1ccc(C)cc1)N(CC)CC | 7.79%
O=C(/C=C/c1ccc(C(F)(F)F)cc1)N1CCC(CCN2CCC(c3c[nH]c4ccccc34)CC2)CC1 | 16.8%
CCNc1cc(C(=O)N[C@@H](Cc2ccccc2)[C@H](O)CN[C@@H](C)c2ccccc2)cc(N2CCCC2=O)c1 | 1.35%
COc1cc(C(=O)Nc2ccc(-c3nc4ccccc4[nH]3)cc2)cc(OC)c1OC | 2.49%
CCCNCc1ccc(-c2ccc(CN(Cc3ccc4c(c3)OCO4)C(=O)Cc3cccnc3)cc2)nc1 | 23.9%
COc1ccc2nc(N(CCCn3ccnc3)C(=O)C=Cc3cccs3)sc2c1 | 3.73%
CN1CCCN(Cc2ccc(-c3cccc(NC(=O)c4cccc(C#N)c4)c3)cc2)CC1 | 8.55%
